Measurements taken from PubChem BioAssay (NCI).
The panel holds about 83,000 compounds, 20% with a hit somewhere; the sample as a whole holds those more often.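 The test compound was applied at a single concentration to cells in 96-well plates for 48 hours, and percent growth was recorded.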 Values without a mark were called inactive. Calls of active or inactive are those of the source. Rule for the calls: active = growth percent below 10; inactive = the rest.

Key:
Experiment in all cases: NCI-60 one-dose screen, 48 h (100 = growth as untreated, 0 = no growth, -100 = all killed)
Details in all cases: 10 µM unless noted
NCI-H23 lung = tested on: NCI-H23 lung
NCI-H226 lung = tested on: NCI-H226 lung
NCI-H322M lung = tested on: NCI-H322M lung
HOP-62 NSCLC = tested on: HOP-62 NSCLC
NCI-H460 lung = tested on: NCI-H460 lung
HOP-92 NSCLC = tested on: HOP-92 NSCLC
NCI-H522 lung = tested on: NCI-H522 lung
A549/ATCC NSCLC = tested on: A549/ATCC NSCLC
786-0 renal = tested on: 786-0 renal
COLO 205 colon = tested on: COLO 205 colon

Row | Structure (SMILES) | growth (NCI-H23 lung) | growth (NCI-H226 lung) | growth (NCI-H322M lung) | growth (HOP-62 NSCLC) | growth (NCI-H460 lung) | growth (HOP-92 NSCLC) | growth (NCI-H522 lung) | growth (A549/ATCC NSCLC) | growth (786-0 renal) | growth (COLO 205 colon)
1 | COc1cc2c(O)n(CCCN3CCOCC3)c3c4cnc5cccc(c(=O)c3c2cc1OC)c54 | 33.3% | 38.2% | 47.2% | 14.5% | 9.15% (active) | 58.4% | 16.9% | 30.1% | 19% | 34.2%
2 | Cc1ccc(NCCN2CCCCC2)c2c(=O)c3ccccc3sc12 | 43.1% | 57.2% | 45.7% | 55.6% | 2.26% (active) | 29.5% | 2.96% (active) | 20.2% | 30.7% | -41.8% (active)
3 | C=C1C(=O)O[C@H]2[C@H]1CC/C(COC(=O)NCc1ccc(Cn3c(=O)sn(-c4ccc(Cl)cc4)c3=O)cc1)=C\CC[C@@]1(C)O[C@@H]21 | 94.9% | 87.4% | 104% | 106% | 101% | 45.5% | -8.38% (active) | 95.9% | 70.8% | 24%
4 | CC(=O)OC[C@]12CC[C@@H](C(=O)CBr)[C@@H]1[C@H]1CC[C@@H]3[C@@]4(C)CCCNC(C)(C)[C@@H]4CC[C@@]3(C)[C@]1(C)CC2 | -64.3% [100 µM] (active) | -20.3% [100 µM] (active) | -100% [100 µM] (active) | -86.8% [100 µM] (active) | -66.7% [100 µM] (active) | -76.7% [100 µM] (active) | -81.4% [100 µM] (active) | -69.7% [100 µM] (active) | -74.3% [100 µM] (active) | -59.3% [100 µM] (active)
5 | C=C(C)C1CCC2(C(=O)O)CCC3(C)C(CCC4C5(C)CCC(OC(=O)NCc6ccccc6)C(C)(C)C5CCC43C)C12 (stereo not given) | 32.3% | 44.8% | 59.3% | 48.4% | 29.4% | -4.47% (active) | -6.51% (active) | 26.7% | 44.8% | 13.7%
6 | COC(=O)[C@@H](NC(=O)NC(=O)NC(=O)CI)C(C)C | 93.8% | 85.1% | 103% | 86.3% | 89.3% | -17.7% (active) | -85.9% (active) | 94.6% | -25.1% (active) | 38.6%
7 | CCNC(=O)N1CCc2c(Cl)c3c(c(OC)c2[C@@H]1[C@H]1OCc2c1ccc(OC)c2OC)OCCO3 | 32.6% | 60.1% | 30.1% | 35.3% | 9.88% (active) | 44.5% | 11.6% | 35.2% | 26.9% | -11% (active)
8 | COC(=O)[C@H](CC(C)C)NC(=O)NC(=O)NC(=O)CI | 73.5% | 98.5% | 98.2% | 92.8% | 85.9% | -60.6% (active) | -79.2% (active) | 98.2% | -73.5% (active) | -31.4% (active)
9 | Cc1cnc([C@]23CC[C@@H](C)[C@H](C)[C@H]2C2=CC[C@@H]4[C@@]5(C)Cc6c([nH]c7ccccc67)C(C)(C)[C@@H]5CC[C@@]4(C)[C@]2(C)CC3)o1 | 27.8% [100 µM] | 59.2% [100 µM] | 37% [100 µM] | 43.8% [100 µM] | 16.7% [100 µM] | 30.5% [100 µM] | 79.5% [100 µM] | 28.8% [100 µM] | 27% [100 µM] | 43% [100 µM]
10 | CC(C)[C@H]1CCC2=C3CC[C@]45OC(=O)[C@@]6(CCC(C)(C)C[C@H]64)CC[C@@]5(C)[C@]3(C)CC[C@@]21C | 54.4% [100 µM] | 68.4% [100 µM] | 94.5% [100 µM] | 76.3% [100 µM] | 71.8% [100 µM] | 19.9% [100 µM] | 55.7% [100 µM] | 67.1% [100 µM] | 69.3% [100 µM] | 97% [100 µM]
11 | CC[C@]12C=CCN3CC[C@@]4(c5ccc(OC)cc5N(C)[C@H]4[C@@](O)(C(=O)OC)[C@@H]1OC(=O)CCC(=O)N[C@H](Cc1c[nH]c4ccccc14)C(=O)OC)[C@@H]32 | -28% [100 µM] (active) | -37.2% [100 µM] (active) | -53.9% [100 µM] (active) | -7.11% [100 µM] (active) | -65.7% [100 µM] (active) | -56.7% [100 µM] (active) | -16.2% [100 µM] (active) | -30.9% [100 µM] (active) | -47.1% [100 µM] (active) | 0.36% [100 µM] (active)
12 | O=S(=O)(c1ccc(N/N=C\c2ccccc2Cl)cc1)c1ccc(N/N=C/c2ccccc2Cl)cc1 | 86.8% | 74.9% | 94.2% | 88% | 71.2% | 31.2% | 84.8% | 85.2% | 98.4% | 97.1%
13 | CC1Cc2c(Cl)ncnc2N(C)c2ccc(Cl)cc21 (stereo not given) | 13.5% | -5.56% (active) | 36.8% | 13.6% | 19.2% | 8.05% (active) | -68.3% (active) | 17.9% | 8.16% (active) | -77.6% (active)
